# ERK EGF inh – EGF-driven ERK pathway inhibition | HEK293-V1b, EGF-stimulated phospho-ERK AlphaScreen | actives 0.41% (n = 130,000) | Potency, µM (titrated, usually from 11.5 µM), usual class: inhibitors; active = well fitted inhibition curve with a large enough effect; note: nearly all actives have a fitted effect of over 55% in size
#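 In this qHTS, HEK293 cells with stable type-1 vasopressin (V1b) receptor were exposed to compound at 37C for 30 min, stimulated 5 min with EGF at 25 nM, lysed, and probed for phospho-ERK by AlphaScreen.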
# A number is an active result; – = inactive. This excerpt belongs to a sample that is enriched for hits.
SMILES,ERK EGF inh
C=CCC(C)(NCc1ccccc1)C(=O)OCC (stereo not drawn),–
Cc1ccc(-c2nnc(N3CCN(C(=O)COc4cccc(C)c4)CC3)c3ccccc23)cc1,40µM
CCOC(=O)CNC(=O)O[C@@H]1Cc2cc(OC)ccc2O[C@H]1c1cccc(OC)c1,–
S=c1[nH]c2ccccc2s1,–
O=C(Nc1cccc(F)c1)N1CCCC2(CCN(C(=O)c3ccncc3)CC2)C1,–
COc1ccc2c(c1)c(C(=O)CN1CCN(Cc3ccccc3)CC1)c(C)n2C,–
C[N+]1(C)C[C@@H](O)C[C@@H]1C(=O)[O-],–
CCN(CC)c1ccc(/C=C2/SC(=O)N(C(C)C)C2=O)o1,28µM
C=CCOC(=O)N[C@H](/C(C(=O)OC)=C(\C)NCc1ccccc1)c1cccc(OC)c1,–
CCCCCCN(C(=O)CCCCCN1C(=O)NC(c2ccccc2-c2ccccc2)C(C(=O)OCc2ccccc2)=C1C)C(C(=O)NCCCC)c1ccc(OCC(=O)OC)c(C(=O)OC)c1 (stereo not drawn),–
CC1(C)Cc2c(c(N3CCOCC3)nc3sc(-c4ccc(C(=O)O)o4)c(N)c23)CO1,–
CN(C)c1ncnc2ccc(-c3ccccc3C#N)cc12,–
CCCn1c(-c2ccc(F)cc2)nc2c(NCCCN(C)C)nc(C)nc21,–
CCOC(=O)CC(CC(C)=O)C(=O)OCC (stereo not drawn),–
Cc1cc(O)c2c(c1O)C(=O)C(O)=C(O)C2=O,–
Cc1ccc(NC(=O)c2cccs2)cc1S(=O)(=O)Nc1cccc(Cl)c1,20µM
NCCC[C@@H](CC(=O)N[C@@H]1CCNC[C@H]1C(=O)N[C@H](CC(=O)N[C@@H](CCC(=O)O)CC(=O)O)Cc1c[nH]c2ccccc12)NC(=O)C[C@H](Cc1ccccc1)NC(=O)[C@@H]1CNCC[C@H]1N,–
CCCn1c(-c2ccc(F)cc2)nc2c(NCCCCN(CC)CC)nc(C)nc21,–
CCN1C(=O)/C(=C/C=C2/Sc3ccc4ccccc4c3N2CCO)SC1=S,–
COc1ccccc1NC(=O)C(=O)N1CCCC1,–
CC(=O)O[C@@H]1CC2C(C)(C)C(=O)C=C[C@]2(C)C2CC[C@]3(C)C(=CC[C@H]3C3CO[C@@H](C(C)(C)O)[C@H](O)C3)[C@@]21C (stereo partly drawn),–
CCN1C(c2ccccc2)=C(c2ccccc2)S/C1=C/C=C1\SC(=S)N(C)C1=O,3.2µM
CCCCC[C@H](O)/C=C/C=C/C=C/[C@H](O)C/C=C\CCCC(=O)O,–
CN(C)CCCN(C(=O)COc1ccccc1)c1nc2ccc(Cl)cc2s1,–
O=C1/C(=C/c2ccncc2)CCC/C1=C\c1ccncc1,22µM
SMILES,ERK EGF inh
COc1ccc(N2CCC(CNC(=S)Nc3c(C)cc(C)cc3C)C2)cc1 (stereo not drawn),8.9µM
COC(=O)[C@@H]1C[C@@]2(O)[C@H](O)[C@H](O)[C@H](O)C[C@H]2N1Cc1ccc(N2CCN(C)CC2)cc1,–
O=[N+]([O-])c1ccc(O)c(Nc2ncnc3ccc(Br)cc23)c1,25µM
COc1ccc2[nH]c3c(=O)n(CCCN4CCOCC4)cnc3c2c1,–
CCOc1ccc2[nH]c3c(N4CCC5(CC4)OCCO5)ncnc3c2c1,–
C/C=C\C[C@H](C)[C@H](O)[C@H]1C(=O)N[C@@H](CC)C(=O)N(C)CC(=O)N(C)[C@@H](CC(C)C)C(=O)N[C@@H](C(C)C)C(=O)N(C)[C@@H](CC(C)C)C(=O)N[C@@H](C)C(=O)N[C@@H](C)C(=O)N(C)[C@@H](CC(C)C)C(=O)N(C)[C@@H](CC(C)C)C(=O)N(C)[C@@H](C(C)C)C(=O)N1C,–
O=C(NC(=S)Nc1ccccc1N1CCN(C(=O)c2ccccc2)CC1)c1cccs1,–
CN(Cc1ccccc1)c1ccc(C(CC(N)=O)NC(=O)Cc2ccc(Br)cc2)cc1[N+](=O)[O-] (stereo not drawn),32µM
O=C(O)C(c1ccccc1)N1C(=O)/C(=C/c2cccs2)SC1=S (stereo not drawn),–
CCN1/C(=C/c2cc[n+](CCCS(=O)(=O)[O-])c3ccccc23)Sc2ccccc21,–
COc1ccc(CCN2C(=O)CC(NC34CC5CC(CC(C5)C3)C4)C2=O)cc1OC (stereo not drawn),–
C=CCOc1ccc(/C=C2\SC(=S)N(C(C(=O)O)c3ccccc3)C2=O)cc1 (stereo not drawn),–
CCCn1c(-c2ccc(F)cc2)nc2c(NCCN(CC)CC)nc(C)nc21,–
O=C(NCCCOc1cccc(CN2CCCCC2)c1)c1ccc(Cl)c(Cl)c1,–
O=C1CCC=C1C(O)c1ccccc1 (stereo not drawn),–
CN1/C(=C\C=N\NC(=O)c2ccc(O)cc2)C(C)(C)c2ccccc21,–

# Assay outcomes: PubChem, National Center for Advancing Translational Sciences (NCATS)
